Source: PubChem (National Center for Advancing Translational Sciences (NCATS))
Hits are enriched below; roughly 14% of the tested compounds scored in any of these assays.
HCMV antiviral: inhibitors of human cytomegalovirus | HFF cells, HCMV-luciferase reporter, 72 h; stronger effect = lower value | activity change, negative = inhibition, % at 57.5 µM | 410,000 compounds, 4.5% hits; in the data active means activity change below about -60%; inconclusive means no clear call, values can overlap the other calls; inactive means above about -39%
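Steps: HFFs plated, 16 h 37C; compounds added; HCMV-luciferase added to MOI 1 PFU/cell; 72 h 37C; OneGlo reagent, 5 min room temperature; luminescence read, normalized to controls.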
Pf growth 96h: inhibits malaria parasite growth, 96 h. 320,000 compounds, 6.9% hits. P. falciparum luciferase reporter growth, 96 h. AID 504834. Potency, µM (titrated, usually from 28.7 µM), actives largely listed as inhibitors
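96 h incubation, 37 C, 5% CO2, of luciferase-reporter P. falciparum-infected RBCs (2% hematocrit, 0.05% parasitemia final) with test compounds; endpoint luminescence.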
MARV entry inh: Marburg virus entry inhibition; Marburg virus pseudotyped entry inhibition, cell reporter; Potency, µM (doses to about 37.8 µM), hits mostly inhibitors; 300,000 compounds, 1.8% hits; AID 540276; calls by dose curve; tested in HEK293 cells
HCV inhibitor: HCV inhibition; AID 651820; Potency, µM (top dose mostly 41.8 µM), hits mostly inhibitors; 340,000 compounds, 3.4% hits; Huh7.5.1 HCVcc-Cre infection, luciferase reporter, 44 h
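Luciferase read-out (15 sec integration) after a 15 min room-temperature substrate step quantifies HCVcc-Cre infection. Cells, 1,000 per well, had compound added 4 h post-plating, then virus at ~0.5 moi, and were cultured 44 h.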
Pf growth 48h: P. falciparum growth inhibition at 48 hours (one generation). 310,000 compounds, 5.9% hits. P. falciparum luciferase growth in erythrocytes, 48 h. AID 504832. Potency, µM (highest dose often 28.7 µM), hits mostly inhibitors
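Erythrocytes infected with P. falciparum carrying an integrated firefly luciferase reporter (2% hematocrit, 0.1% parasitemia final) were exposed to compounds in RPMI 1640 with 0.5% Albumax at 37 C, 5% CO2. Growth inhibition was scored as reduced luminescence.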
Lassa entry inh: inhibitors of Lassa virus binding or cell entry | Lassa virus pseudotype entry inhibition, cell reporter | Potency, µM (titrated, usually from 37.9 µM), usual class: inhibitors | 300,000 compounds, 1.2% hits | AID 540256; calls by dose curve; tested in HEK293 cells; further: nearly all actives have a fitted effect of over 50% in size
A number is an active result; i = inactive; ? = inconclusive; nt = not tested or not shown; + = active, no number. Unless noted, the call rests on the fitted dose curve; in most records, active means well fitted inhibition curve with a large enough effect; inconclusive means small, poorly fitted or top-dose-only effect, or another doubt; inactive means no such curve, though single readings can be large or run the other way.

SMILES	HCMV antiviral	Pf growth 96h	MARV entry inh	HCV inhibitor	Pf growth 48h	Lassa entry inh
COc1ccccc1OCC(O)Cn1c(=N)n(Cc2ccccc2)c2ccccc21 (stereo not drawn)	i	?	?	?	9.3µM	?
Cc1cc(C)nc(SCC(=O)Nc2ccc(N3CCOCC3)c(Cl)c2)n1	i	nt	?	7.9µM	i	?
O=C(OCc1cn([C@H]2CN(CC3CCCCC3)[C@@H](c3ccccc3)C[C@@H]2O)nn1)c1ccccc1	i	nt	nt	nt	nt	nt
CCOCCCn1cc(C(=O)c2cc(Br)ccc2O)cc(C#N)c1=O	i	?	i	i	5.2µM	?
c1ccc(COc2ccc(OCCCCN3CCCCC3)cc2)cc1	i	?	?	25.1µM	nt	i
O=C(CCl)N(c1ccccc1)C1CCS(=O)(=O)C1 (stereo not drawn)	-102.6	?	?	22.4µM	11.7µM	?
CC(=O)Nc1ccc(C(=O)Nc2cc(C(F)(F)F)ccc2-n2cnc3ccccc32)cc1	i	i	?	i	i	i
COc1cc2cc(c1Cl)N(C)C(=O)CC(OC(=O)C(C)N(C)C(C)=O)C1(C)OC1C(C)C1CC(O)(NC(=O)O1)C(OC)C=CC=C(C)C2 (stereo not drawn)	-80	nt	i	?	nt	?
COc1ccc(C2c3[nH]c4ccc(OC)cc4c3CCN2C(=O)Nc2ccccc2)cc1 (stereo not drawn)	-89	nt	nt	nt	nt	?
NC(N)=N/N=C/c1cc([N+](=O)[O-])ccc1O	i	i	?	i	?	i
CN(Cc1cnccn1)C(=O)CC1C(=O)NCCN1Cc1c(F)cccc1Cl (stereo not drawn)	i	i	nt	i	i	nt
COc1ccc(-n2cc(C(=O)NCc3ccc(Cl)cc3)c3ccccc3c2=O)cc1	i	nt	nt	nt	nt	i
COc1cc2c(cc1OC)C(c1ccc(F)cc1)N(c1cccc(C#N)c1)C(=O)C2 (stereo not drawn)	i	nt	i	nt	nt	i
N#CC1(Cc2ccccc2Cl)c2ccccc2C=CN1C(=O)c1ccccc1 (stereo not drawn)	i	nt	i	i	?	?
O=C1[C@H]2[C@@H](c3ccc(F)cc3)N3C(=O)N(c4cccc(F)c4)C(=O)[C@@]3(Cc3ccc(Cl)cc3)[C@H]2C(=O)N1C1CCCCC1	i	8.3µM	nt	i	15µM	nt
COc1cc2c(cc1OC)C(CNC(=O)C=Cc1cc(OC)c(OC)c(OC)c1)C2 (stereo not drawn)	i	nt	nt	nt	nt	nt
CSc1nc2c(cc1C#N)CCC2	i	i	i	i	i	i
Cc1ccc(S(=O)(=O)Nc2ccc(Br)cc2/C=N/n2cnnc2)cc1	i	3.7µM	?	i	i	i
COc1cc(C(=O)N(C)C2CCCN(Cc3ccccc3F)C2)cc(OC)c1OC (stereo not drawn)	i	?	i	i	i	i
CC(=O)c1ccc(NC(=S)N(C)C2CCN(C)CC2)cc1	i	2.1µM	i	i	i	i
Cc1ccc(NC(=O)c2cc(CC(C)C)nc3ccccc23)cc1	-69.8	i	?	?	i	i
Cc1ccc(C(=O)OCC(=O)N2CCOCC2)cc1	i	i	i	i	i	i
O=C(Cn1c(=O)oc2ccccc21)NCc1cccc(Cl)c1	i	nt	i	nt	nt	nt
Cc1cc(C)cc(Cn2c3ccc(NC(=O)NCCc4cccs4)cc3c(=O)n2C)c1	i	nt	nt	nt	nt	nt
O=C(CCSc1nc(-c2ccco2)cc(C(F)(F)F)n1)N1CCCc2ccccc21	i	nt	?	?	14.7µM	i
SMILES	HCMV antiviral	Pf growth 96h	MARV entry inh	HCV inhibitor	Pf growth 48h	Lassa entry inh
Cc1nc2ccc(S(=O)(=O)N(CC(=O)Nc3cccc(F)c3)Cc3ccccc3)cc2s1	i	nt	nt	nt	nt	i
Cc1ccc2nc(N(CCCN(C)C)C(=O)c3cc(-c4cccs4)nc4ccccc34)sc2c1	i	13µM	nt	11µM	i	nt
Cc1ccc(-c2cn3nc(C)c(C)nc3n2)cc1	i	?	0.28µM	i	i	?
COc1ccc(NC(=O)c2cc(CC(C)C)nc3ccccc23)cc1	-77.2	i	nt	?	?	nt
CC(C)(C)NC(=S)N/N=C/c1cccnc1	-65	i	i	i	i	?
COc1ccc(C(=O)Nc2cccc3c2CCCC3)cc1OC	i	?	nt	i	i	nt
CCC(=O)N(CCC(c1ccc(C)cc1)c1ccco1)Cc1ccco1 (stereo not drawn)	i	?	?	11µM	2.3µM	?
CC(=O)N1CCCc2cc(S(=O)(=O)Nc3ccc(C)c(F)c3)ccc21	i	nt	nt	nt	nt	i
COc1ccc(CNC(=S)NCc2ccc(Cl)cc2)cc1OC	i	i	i	?	i	?
COC(=O)C(C(=O)OC)[C@H]1c2ccccc2[C@@H]2C(=C[C@@H](C)[C@H]3C(=O)N(c4ccccc4)C(=O)[C@H]32)N1C(=O)OC	nt	nt	i	nt	nt	nt
CCOC(=O)c1cc(-c2ccc(C)cc2)n(CCC(=O)NCCc2ccc(C)cc2)c1C	i	nt	?	nt	nt	nt
Cc1ccc(OCC(=O)N/N=C\c2c(C)n(C)c3ccccc23)c([N+](=O)[O-])c1	nt	?	10µM	16µM	?	i
Cc1nn2cc(-c3cccc(Cl)c3)cnc2c1Cl	i	i	4.5µM	i	i	?
CCOc1ccc(C2c3[nH]c4ccccc4c3CCN2C(=O)CCC2CCCC2)cc1 (stereo not drawn)	-80	nt	nt	nt	nt	?
NC(N)=NC(N)=Nc1ccc(O)cc1	i	i	nt	i	?	nt
COCCCn1cc(C(=O)c2cc(Br)ccc2O)cc(C#N)c1=O	i	9.3µM	1.6µM	i	?	?
COc1cc2c(cc1OC)C(c1cccs1)N(C(=O)c1ccncc1)CC2 (stereo not drawn)	i	?	?	i	?	?
COc1cc(C(O)c2nc3ccccc3s2)cc(OC)c1OC (stereo not drawn)	i	i	nt	7.1µM	i	nt
Cc1cccc2cc(C#N)c(SCC(=O)N3CC(=O)Nc4ccccc43)nc12	-96	i	?	?	?	?
CC(=O)c1ccc(NC(=O)c2ccc(C)c(S(=O)(=O)N3CCOCC3)c2)cc1	i	i	?	i	?	i
CCCCOc1ccc(CNC(=O)Cc2ccc(NC(=O)N3CCCCc4ccccc43)cc2)cc1	i	nt	nt	nt	nt	?
Cc1nc2nc(NC(=O)c3ccc(C(C)(C)C)cc3)[nH]n2c(=O)c1C	i	nt	i	nt	nt	i
CCc1nnc(NC(=O)CSc2nccn2Cc2ccc(F)cc2)s1	i	nt	nt	nt	nt	i
O=C(C[n+]1cc(-c2ccccc2)n2c1CCC2)N1c2ccccc2Sc2ccccc21	i	?	i	i	4.1µM	i
COC(=O)CNC(=O)/C=C/c1cc(Br)ccc1OC	i	?	?	?	i	i
CCOC(=O)C1C(=O)C=C(c2ccc(C)cc2)CC1c1cccc([N+](=O)[O-])c1 (stereo not drawn)	?	6.6µM	?	?	?	?
CC(C)(C)Nc1nc(NN)nc(NC(C)(C)C)n1	-85	?	?	?	?	?
CC(=O)N1CCOc2ccc(S(=O)(=O)N3CCCC(C)C3)cc21 (stereo not drawn)	i	11.7µM	nt	i	i	nt
